The values below come from PubChem BioAssay.

Structures are written as SMILES. For some of these results: Measured potencies and affinities stand elsewhere. The source made the active and inactive calls.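 Rule for the calls, unless noted: active = earlier screen potentiator hit that boosts the TRPC4 ion channel at some dose, with a dose response; inactive = no potentiation, no dose response, or not a prior hit.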

For assay [1], the system named is TRPC4 beta (transient receptor potential cation channel C4), mouse. The experiment in a line: activators of mouse TRPC4 channel, confirmation, cell-based, Fluo4 calcium, HEK293 TRPC4beta/mu-opioid, duplicates, 10 µM (AID 2426;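 active = fluorescence ratio normalized to control raised more than 50% in primary screen plus both repeat runs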). Particulars: Fluo4 calcium fluorescence, at 10 µM; hits give high values.
Assay [2] relates to transient receptor potential cation channel C4 beta (TRPC4), mouse. The assay can be described thus: activators of mouse TRPC4 channel, confirmation, cell-based, second round, Fluo4, HEK293 TRPC4beta/mu-opioid, 1 µM (AID 2461;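 active = primary screen active and over 50% activation in each of two duplicate runs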). Particulars: Fluo4 calcium fluorescence, at 1 µM; hits give high values.
Assay [3] deals with TRPC4 (transient receptor potential cation channel C4 beta), mouse. The assay can be described thus: positive allosteric modulators of mouse TRPC4, confirmation, cell-based, second round, Fluo-4, HEK293 TRPC4beta/mu-opioid, 1 µM (AID 2554;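 active = primary screen hit whose fluorescence ratio, in both repeats, exceeds the weak agonist control mean by 3 SD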). Particulars: DAMGO EC20, Fluo-4 calcium flux, at 1 µM; hits give high values. (A change in cytosolic calcium serves as a functional read-out for many receptors and channels.)

Assay [4] concerns TRPC4 beta (transient receptor potential cation channel C4), mouse. The experiment in a line: positive allosteric modulators of mouse TRPC4, confirmation, cell-based, Fluo-4, HEK293 TRPC4beta/mu-opioid (AID 2555;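 active = primary screen hit whose calcium fluorescence ratio, in both repeats, exceeds the weak agonist control mean by 3 SD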). The conditions noted are these: DAMGO EC20, Fluo-4 calcium flux, at 10 µM; hits give high values.
Assay [5] has as its target Short transient receptor potential channel 4 (Mus musculus) (UniProt Q9QUQ5). The experiment in a line: inhibitors of mouse TRPC4 channel, confirmation, cell-based, Fluo4, HEK293 TRPC4beta/mu-opioid (AID 2636;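 active = calcium signal cut by more than 3 SD below the full-agonist control yet still positive, in both repeats and the earlier primary screen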). The conditions noted are these: DAMGO, Fluo4 calcium flux, at 10 µM; hits give high values.
Assay [6] has the same target. The experiment in a line: inhibitors of mouse TRPC4 channel, confirmation, cell-based, second round, Fluo4, HEK293 TRPC4beta/mu-opioid, 1 µM (AID 2637;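 active = calcium signal ratio cut to more than 3 SD under the fully stimulated control mean yet still positive, in both repeats and the primary screen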;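 for inhibition: percent of integrated ratio relative to wells lacking test compound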). The conditions noted are these: Fluo4 calcium flux, DAMGO, at 1 µM; hits give high values.
Assay [7] shares this target. The assay can be described thus: mouse TRPC4 channel activators, dose response, cell-based, HEK293 TRPC4/mu-opioid, Fluo-4 calcium (AID 434937;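 active = primary screen activator hit with a dose response curve and TRPC4 channel activation at any tested dose; inactive = no activation, no dose response, or not a primary hit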).
Assay [8] has the same target. The experiment in a line: TRPC4 positive allosteric modulators, dose response, cell-based, HEK293 TRPC4/mu-opioid, Fluo-4 calcium, EC20 DAMGO (AID 434941).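 Note: calcium entry triggered by an EC20 dose of DAMGO at the co-expressed mu-opioid receptor.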
In assay [9] the target is Short transient receptor potential channel 6 (Mus musculus) (UniProt Q61143). The experiment in a line: inhibition of mouse TRPC6 channel, confirmation, selectivity assay for TRPC4 inhibitor project, cell-based, HEK293, membrane potential dye, duplicate (AID 434948;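 active = active in primary screen and both duplicates, each dropping signal beyond three positive-control SD with fluorescence still positive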). The conditions noted are these: HEK293 TRPC6, membrane potential dye fluorescence, at 10 µM, stimulated with maximal-effect acetylcholine; hits give high values.

For assay [10] the target is unchanged. The experiment in a line: activation of mouse TRPC6 channel, confirmation, selectivity assay for TRPC4 activator project, cell-based, HEK293, membrane potential dye, duplicate (AID 434950;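 active = membrane potential signal rise above negative control mean plus 3 SD in both duplicates, also active in the earlier TRPC4 screen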). The conditions noted are these: HEK293 TRPC6, membrane potential fluorescence, at 10 µM; hits give high values.
Assay [11] shares this target. The experiment in a line: TRPC6 potentiation by TRPC4 potentiator hits, confirmation, selectivity assay for TRPC4 potentiator project, HEK293 cells, membrane potential dye, duplicate (AID 434952;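 active = compound raising the membrane signal above positive-control mean plus 3 SD in both repeats, and a primary screen hit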). Particulars: HEK293 TRPC6, membrane potential dye fluorescence, at 10 µM, maximal acetylcholine added after compound; hits give high values.
Assay [12] concerns the target Short transient receptor potential channel 4 (Mus musculus) (UniProt Q9QUQ5). The assay can be described thus: calcium flux activators in TRPC4/5HT1a cells, counter-screen for TRPC4 activator project, cell-based, second counter screen, HEK293 TRPC4/5HT1a, Fluo-4 (AID 434977;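 active = calcium signal rise above buffer-control mean plus 5 SD in both duplicates, and also a hit in the primary screen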). Particulars: Fluo-4 calcium flux, at 10 µM; hits give high values.
Assay [13] in a line: calcium flux inhibitors in TRPC4/5HT1a cells, confirmation, counter-screen for TRPC4 inhibitor project, cell-based, second counter screen, HEK293 TRPC4/5HT1a, Fluo-4 (AID 434978;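 active = primary screen active whose calcium signal fell more than 3 SD beyond the full-serotonin control mean in both duplicate plates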;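 for outcome: serotonin given first at submaximal then at maximal dose after compound preincubation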). Particulars: Fluo-4 calcium flux, at 10 µM, serotonin added to trigger calcium flux; hits give high values.
Assay [14] has as its system TRPC4 (mouse), co-expressed with 5HT1a in HEK293. The experiment in a line: calcium flux potentiators in TRPC4/5HT1a cells, confirmation, counter-screen for TRPC4 potentiator project, cell-based, second counter screen, HEK293 TRPC4/5HT1a, Fluo-4 (AID 434979;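 active = signal rise over 3 SD above mean of control wells given weak agonist, in both repeats and first screen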). Particulars: Fluo-4 calcium flux, at 10 µM, serotonin added at its EC20 dose; hits give high values.
The nature of assay [15]: calcium flux activation in mu-opioid HEK293 cells, confirmation, counter-screen for TRPC4 activator project, cell-based, HEK293 mu-opioid receptor line (AID 449723;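 active = hit in primary screen, with calcium signal over 5 SD above buffer well mean in both duplicates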;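 note: counter screen cells carry the mu-opioid receptor alone and lack TRPC4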). The conditions noted are these: Fluo-4 calcium fluorescence, at 10 µM; hits give high values.
The nature of assay [16]: calcium flux enhancement in mu-opioid HEK293 cells, confirmation, counter-screen for TRPC4 allosteric potentiator project, cell-based, HEK293 mu-opioid receptor line (AID 449724;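 active = calcium signal rise more than 3 SD above the low-dose agonist control mean, in both duplicate plates and the primary screen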;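 note: HEK293 cells carrying mu-opioid receptor only with no TRPC4 channel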). The conditions noted are these: Fluo-4 calcium flux, at 10 µM, compound added before EC20 DAMGO stimulus; hits give high values.

Short transient receptor potential channel 6 (Mus musculus), sequence (Q61143 whole entry, looked up): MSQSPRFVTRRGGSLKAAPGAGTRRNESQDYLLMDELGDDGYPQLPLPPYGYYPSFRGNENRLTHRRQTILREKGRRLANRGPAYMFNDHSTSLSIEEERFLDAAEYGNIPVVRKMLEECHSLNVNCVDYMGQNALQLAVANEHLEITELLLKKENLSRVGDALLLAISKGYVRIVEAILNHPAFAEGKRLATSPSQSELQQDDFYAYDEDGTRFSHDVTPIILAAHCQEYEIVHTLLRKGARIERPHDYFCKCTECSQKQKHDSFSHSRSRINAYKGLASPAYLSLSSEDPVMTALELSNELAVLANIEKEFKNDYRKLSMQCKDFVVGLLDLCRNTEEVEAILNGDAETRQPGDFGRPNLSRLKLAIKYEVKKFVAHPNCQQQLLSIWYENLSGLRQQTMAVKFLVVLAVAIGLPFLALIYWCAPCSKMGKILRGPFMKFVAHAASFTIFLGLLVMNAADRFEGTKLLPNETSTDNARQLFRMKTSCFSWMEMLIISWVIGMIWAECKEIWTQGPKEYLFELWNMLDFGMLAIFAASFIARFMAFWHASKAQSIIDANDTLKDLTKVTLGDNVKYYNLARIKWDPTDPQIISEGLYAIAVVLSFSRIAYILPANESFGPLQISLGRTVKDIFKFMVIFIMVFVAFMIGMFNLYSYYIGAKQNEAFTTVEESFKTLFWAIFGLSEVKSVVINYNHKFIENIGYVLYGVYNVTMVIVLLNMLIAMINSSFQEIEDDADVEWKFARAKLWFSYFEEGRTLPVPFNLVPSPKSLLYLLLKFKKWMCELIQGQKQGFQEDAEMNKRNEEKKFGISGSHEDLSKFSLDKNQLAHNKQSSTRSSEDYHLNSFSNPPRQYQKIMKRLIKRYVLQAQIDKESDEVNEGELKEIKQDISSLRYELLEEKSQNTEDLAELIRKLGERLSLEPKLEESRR
Short transient receptor potential channel 4 (Mus musculus), sequence (Q9QUQ5 whole entry, looked up): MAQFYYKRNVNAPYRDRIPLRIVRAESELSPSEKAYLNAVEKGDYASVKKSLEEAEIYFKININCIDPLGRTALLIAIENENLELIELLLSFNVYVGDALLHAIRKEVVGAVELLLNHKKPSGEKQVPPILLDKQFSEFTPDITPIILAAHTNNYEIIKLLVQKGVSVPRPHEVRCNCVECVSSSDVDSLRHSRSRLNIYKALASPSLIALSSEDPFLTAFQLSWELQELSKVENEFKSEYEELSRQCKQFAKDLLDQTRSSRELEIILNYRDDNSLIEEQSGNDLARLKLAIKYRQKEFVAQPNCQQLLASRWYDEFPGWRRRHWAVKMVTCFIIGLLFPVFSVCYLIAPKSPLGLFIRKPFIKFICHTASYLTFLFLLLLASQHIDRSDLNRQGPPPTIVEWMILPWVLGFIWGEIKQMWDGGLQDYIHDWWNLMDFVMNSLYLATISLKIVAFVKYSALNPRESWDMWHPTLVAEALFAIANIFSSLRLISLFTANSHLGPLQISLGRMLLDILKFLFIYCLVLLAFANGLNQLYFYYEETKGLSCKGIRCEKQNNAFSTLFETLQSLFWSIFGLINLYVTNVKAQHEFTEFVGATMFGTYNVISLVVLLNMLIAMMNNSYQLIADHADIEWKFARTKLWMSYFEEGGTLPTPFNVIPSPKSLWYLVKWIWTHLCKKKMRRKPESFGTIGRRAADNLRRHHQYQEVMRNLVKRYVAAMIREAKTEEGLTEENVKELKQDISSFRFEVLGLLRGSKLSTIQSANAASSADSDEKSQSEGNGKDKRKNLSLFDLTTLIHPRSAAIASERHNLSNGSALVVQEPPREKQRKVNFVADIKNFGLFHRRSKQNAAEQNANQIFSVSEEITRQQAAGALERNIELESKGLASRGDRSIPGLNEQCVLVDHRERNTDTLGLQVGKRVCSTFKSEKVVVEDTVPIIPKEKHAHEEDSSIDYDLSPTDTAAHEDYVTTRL

Turning to `CCOC(=O)C1(Cc2ccccc2)CCN(Cc2ccc(C)s2)CC1`, the outcome in assay [1], in assay [2], in [3], in [4], in assay [6] and in assay [7] was inactive. Besides, the result in assay [8], in [9], in [10], in [11], in assay [12] and in [14] was inactive. Further, the result in assay [15] and in assay [16] was inactive. In addition, the results for the inhibition in assay [5] and in [13] were 88% (active) and 13.9% (active), respectively.
Consider `CCCCC[n+]1cccc2c3ccccc3ccc21`, for which the result in assay [1], in assay [2], in assay [3], in assay [4], in assay [6] and in assay [7] was inactive. Moreover, the result in assay [8], in assay [10], in assay [11], in assay [12], in [14] and in [15] was inactive. The result in assay [16] was inactive. The inhibition (as a rule, the share of the control response that was lost under treatment) in [5] was 93% (active); in assay [9] it was 29% (active); in assay [13] it was 28.4% (active).
In the case of `Clc1ccccc1CSc1nc2ccncc2[nH]1`, the outcome in assay [1], in assay [2], in assay [3], in assay [4], in assay [6] and in assay [7] was inactive. The outcome in assay [8], in [9], in [10], in assay [11], in assay [12] and in assay [13] was inactive. Further, the outcome in assay [14], in [15] and in assay [16] was inactive. For the same compound, the inhibition in [5] was 99% (active).
As for `OCCNCc1cc(Br)ccc1OCc1ccc(Cl)cc1Cl`, the outcome in [1], in assay [2], in [3], in assay [4], in [6] and in [7] was inactive. Also, the result in assay [8], in assay [9], in assay [10], in [11], in [12] and in assay [14] was inactive. For the same compound, the result in assay [15] and in [16] was inactive. Moreover, the inhibition in [5] was 49% (active); in assay [13] it was 24.9% (active).
Consider `CC1Oc2ccccc2C=C1/C=N/Nc1ccc(C(=O)O)cc1` (stereo unspecified), for which the outcome in assay [1], in assay [2], in assay [3], in assay [4], in assay [7] and in [8] was inactive. Besides, the compound was classed as inactive in assay [9], in [10], in [11], in assay [12], in assay [14] and in [15]. For the same compound, the result in assay [16] was inactive. The values for the inhibition in assay [5], in [6] and in [13] were 82% (active), 51% (active) and 38.1% (active), respectively.
Consider `CCOC(=O)C1(Cc2cccc(F)c2)CCN(Cc2c(C)nn(CC)c2C)CC1`, for which the outcome in assay [1], in [2], in [3], in assay [4], in assay [6] and in [7] was inactive. Also, the result in [8], in [9], in [10], in assay [11], in assay [12] and in [13] was inactive. Besides, the result in [14], in [15] and in assay [16] was inactive. For the same compound, in assay [5], the inhibition is 86% (active).
Turning to `CC(C)C(=O)Nc1ccc(C(=O)Nc2nnc(C(C)(C)C)s2)cc1`, the result in [1], in [2], in assay [3], in [4], in assay [6] and in [7] was inactive. In addition, the outcome in [8], in assay [9], in assay [10], in [11], in assay [12] and in assay [14] was inactive. Further, the outcome in [15] and in assay [16] was inactive. The inhibition in assay [5] was 57% (active); in assay [13], 35.1% (active).
As to `Cc1ccccc1N(C(=O)c1snc(C(N)=O)c1N)C(C(=O)NC1CCCC1)c1ccco1` (stereo unspecified), the outcome in [1], in assay [2], in assay [3], in assay [4], in assay [6] and in assay [7] was inactive. Moreover, the result in assay [8], in assay [9], in assay [10], in [11], in assay [12] and in assay [14] was inactive. The outcome in assay [15] and in assay [16] was inactive. In addition, the values for the inhibition in assay [5] and in assay [13] were 78% (active) and 37% (active), respectively.
On to `Cc1ccc2cc(CN(CCCN3CCOCC3)C(c3nnnn3Cc3ccco3)C(C)C)c(=O)[nH]c2c1C` (stereo unspecified), for which the outcome in assay [1], in assay [2], in assay [3], in assay [4], in assay [7] and in [8] was inactive. Further, the compound was called inactive in assay [9], in [10], in assay [11], in assay [12], in [13] and in assay [14]. The outcome in [15] and in assay [16] was inactive. Also, the figures for the inhibition in assay [5] and in [6] were 98% (active) and 72% (active), respectively.
For the compound `COc1cc(/C=C2\SC(N3CCC(C)CC3)=NC2=O)ccc1O`, the result in [1], in assay [2], in [3], in assay [4], in assay [7] and in assay [8] was inactive. Besides, the outcome in assay [9], in assay [10], in assay [11], in assay [12], in assay [14] and in [15] was inactive. In addition, the result in assay [16] was inactive. Besides, the inhibition in assay [5] was 91% (active); in assay [6], 48% (active); in [13], 31.2% (active).
With `Clc1ccc(-c2csc3ncnc(NCCN4CCOCC4)c23)cc1`, the outcome in assay [1], in assay [2], in assay [3], in [4], in [7] and in assay [8] was inactive. In addition, the compound was classed as inactive in assay [9], in [10], in [11], in [12], in assay [14] and in assay [15]. In assay [16], the outcome was inactive. In addition, the inhibition in assay [5] is 79% (active); in [6] it was 50% (active); in [13], 38% (active).
For the compound `N#Cc1c(N2CCCCC2)nc(N)c2c(N)nc3c(c12)CC(c1ccccc1)O3` (stereo unspecified), the result in [1], in assay [2], in assay [3], in assay [4], in assay [7] and in assay [8] was inactive. The outcome in [9], in assay [10], in assay [11], in [12], in assay [14] and in assay [15] was inactive. In addition, in assay [16], the outcome was inactive. Moreover, the inhibition in [5] is 87% (active); in assay [6], 49% (active); in assay [13], 31.5% (active).
For `Clc1cccc(COn2c(-c3ccc(Cl)cc3Cl)nc3ncccc32)c1`, the result in [1], in assay [2], in [3], in [4], in [7] and in [8] was inactive. In addition, the compound was classed as inactive in assay [9], in [10], in assay [11], in assay [12], in assay [14] and in assay [15]. Moreover, the result in [16] was inactive. Further, the inhibition in [5] was 83% (active); in assay [6] it was 45% (active); in assay [13], 41.3% (active).
With `CN1CCN(Cc2cn[nH]c2-c2ccc(F)cc2F)[C@@H](c2ccccc2)C1`, the result in assay [1], in assay [2], in [3], in assay [4], in assay [5] and in assay [6] was inactive. Moreover, the outcome in [7], in assay [8], in [9], in assay [10], in [11] and in assay [12] was inactive. The outcome in assay [13], in [14], in assay [15] and in [16] was inactive.
Take `COc1ccc(C)cc1N(C(=O)c1snc(C(N)=O)c1N)C(C(=O)NC1CCCC1)c1ccc(F)cc1` (stereo unspecified): the outcome in assay [1], in assay [2], in assay [3], in [4], in assay [7] and in assay [8] was inactive. Moreover, the call in assay [9], in [10], in assay [11], in assay [12], in [14] and in [15] was inactive. In addition, the outcome in [16] was inactive. Besides, the inhibition in assay [5] was 91% (active); in [6], 67% (active); in [13] it was 41.2% (active).
As for `Cc1ccc(Sc2ccc(CO)cc2[N+](=O)[O-])cc1`, the result in [1], in [2], in [3], in assay [4], in assay [6] and in assay [7] was inactive. The result in [8], in assay [9], in assay [10], in [11], in [12] and in assay [14] was inactive. Moreover, the outcome in assay [15] and in [16] was inactive. The inhibition in [5] was 98% (active); in assay [13], 7.78% (active).
